Bioassay records as filed in PubChem BioAssay.
This is a sample that favours compounds with a hit; in the whole collection about 3% have one here.
SENP6 inh – inhibitors of human SENP6 protease; Recombinant SENP6 catalytic domain, aminoluciferin luminescence; inhibition, % at 10 µM; hit rate 1.8% among 330,000;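 active = inhibition above about 50% at the single tested dose, limit read from the data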;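 note: plate controls were DMSO wells with enzyme for no effect and DMSO wells lacking enzyme for full effect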
Target sequence (Q9GZR1 628-1112 limits assumed): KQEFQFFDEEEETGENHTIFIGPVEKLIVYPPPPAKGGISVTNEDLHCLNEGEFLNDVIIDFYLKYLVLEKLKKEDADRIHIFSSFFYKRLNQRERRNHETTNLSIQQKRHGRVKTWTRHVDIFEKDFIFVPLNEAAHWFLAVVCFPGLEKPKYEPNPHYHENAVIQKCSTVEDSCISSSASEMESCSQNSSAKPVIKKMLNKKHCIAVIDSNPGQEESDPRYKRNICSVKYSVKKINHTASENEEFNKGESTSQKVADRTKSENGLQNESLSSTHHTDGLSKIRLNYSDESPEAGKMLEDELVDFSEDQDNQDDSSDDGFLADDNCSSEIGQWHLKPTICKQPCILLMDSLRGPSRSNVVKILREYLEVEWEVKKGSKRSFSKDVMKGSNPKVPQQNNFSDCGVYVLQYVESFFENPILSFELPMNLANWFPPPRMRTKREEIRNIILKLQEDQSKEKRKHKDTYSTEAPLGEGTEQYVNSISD
PPC-1+TRAIL kill – compounds killing PPC-1 cancer cells with TRAIL present (potentiator screen, no TRAIL-free arm) | PPC-1 cells + TRAIL, ATPLite viability luminescence | cell killing (% activity), % at 4 µM or 5 µM | hit rate 0.41% among 220,000;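 active = cell killing above 50% in the first pass at 4 µM, then a duplicate retest at 5 µM averaging 50% or more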;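 note: plate controls were cells with TRAIL plus DMSO for no effect and medium-only wells lacking cells for full effect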
SENP8 block-1 – blocks human SENP8 cleavage of Nedd8 substrate; Q96LD8; recombinant SENP8, Nedd8 substrate fluorescence; inhibition, % at 20 µM; hit rate 0.64% among 360,000; in the data active = inhibition mostly above about 40%, no sharp cut-off; inactive = mostly below about 27%
SENP8 block-2 – SENP8 protease inhibition. purified SENP8, Z-RLRGG-aminoluciferin cleavage, luminescence. Q96LD8. inhibition, % at 10 µM. hit rate 1.2% among 330,000. AID 2540; in the data active = inhibition above about 50%
SENP7 inh – inhibitors of human SENP7 protease; hit rate 1.5% among 330,000; inhibition, % at 5 µM; recombinant SENP7, Z-RLRGG-aminoluciferin luminescence, 40 min; Q9BQF6;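 active = inhibition above about 50% at the single test dose, limit read from the data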;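 note: plate controls were DMSO with enzyme for no effect and no enzyme buffer wells for full effect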
C8 TRAIL sens – caspase-8 TRAIL sensitization | NB7+C8 cells + TRAIL, ATPlite viability luminescence | inhibition (viability loss, TRAIL sensitization), % at 10 µM | hit rate 1% among 360,000;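 active = compounds causing at least 50% loss of cell viability in the single-dose screen, relative to plate controls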
SENP8 conf – SENP8 (human) inhibition, single concentration confirmation; shares compounds with SENP8 block-1; purified SENP8, Nedd8-AMC/pro-Nedd8 cleavage fluorescence, 30 min; inhibition, % at 25 µM; hit rate 15% among 1,400; AID 624319; in the data active = inhibition mostly above about 39%, no sharp cut-off; inactive = mostly below about 34%
* hit, by the source's call; / = no result given; ! = repeats disagree.

SMILES	SENP6 inh	PPC-1+TRAIL kill	SENP8 block-1	SENP8 block-2	SENP7 inh	C8 TRAIL sens	SENP8 conf
COCc1c(C)cc(C)c(/C=N/O)c1C	5	11	47*	8	0	4	10
Cc1cc(NC(=O)c2ccc(NC(=O)c3cccs3)cc2)no1	6	8	2	2	-4	2	/
CC[C@H](CO)Oc1cc(NCc2cccc(N)c2)c2ncn(C(C)C)c2c1	/	/	56*	/	/	-2	87*
Cc1ccc(C(=O)NCc2ccccn2)c(Cl)c1	3	16	41*	-6	-5	7	22
C=C(C(=O)O)C1CCC2(C)CCCC(C)(O)C2C1 (stereo not drawn)	-8	1	48*	-3	-6	20	0
Cc1ccc(-n2c(=O)cc(N3CCCCCC3)[nH]c2=O)cc1	-19	-14	45*	-6	6	-1	14
CN(C)CCCNC(=O)c1cc(C(=O)c2ccc(F)cc2)c[nH]1	0	21	15	-9	-16	15	/
O=C(CSc1nc2[nH]c(=O)cc(O)c2s1)Nc1nncs1	/	/	10	/	/	-7	/
CCN(CC)c1ncnc2c1cnn2Cc1ccc(Cl)cc1	13	-10	41*	1	5	-4	3
COC(Cc1ccccc1N1CCCC1=O)OC	-6	/	18	-12	-16	2	/
CC(=O)c1cccc(NC(=O)COC(=O)c2ccc3c(c2)OCCO3)c1	-1	4	42*	-3	5	12	-3
COc1c(Cl)ccc(Cl)c1C(=O)NC(=S)N1CCOCC1	3	-11	5	-4	2	1	/
O=C(NCCN1CCCCC1)c1cc(Cl)ccc1Cl	2	/	-2	-6	7	8	/
O=C(O)c1ccccc1/C=N/NC(=S)NC1CCCCC1	2	-1	46*	8	7	-2	1
O=C1c2ccc3c4c(ccc(c24)C(=O)N1c1cccc(O)c1)C(=O)N(c1cccc(O)c1)C3=O	22	16	46*	6	19	49*	46
N#CC(C#N)=c1ccc2c(c1)NC1(CCCCC1)N=2	15	12	42*	18	9	-8	24*
COc1ccc(C(=O)/C=C/c2ccc(C)cc2)c(OC(=O)c2ccc([N+](=O)[O-])cc2)c1	27	-3	43*	10	-12	2	-1
Cc1ccccc1Nc1nc(N)[nH]c(=O)c1N=O	/	/	-5	/	/	1	/
Cc1nnc(NC(=O)c2cc3ccccc3o2)s1	-2	/	-14	-5	2	42	/
CCCCCCCC(=O)N/N=C/c1ccc([N+](=O)[O-])o1	36	14	31	4	-1	-15	/
CN(C)c1ccc(C#Cc2ccc3cc(CCO)oc(=O)c3c2)cc1	-19	/	-493	-7	-15	38	/
Cc1nnc(NCc2ccco2)s1	5	-30	19	-2	11	6	/
CSc1cccc(NC(=S)N(CCCN2CCCC2)Cc2cccs2)c1	-2	6	46*	1	-5	-5	-4
Cc1cc(C)cc(NC(=O)CN(C)S(=O)(=O)c2cnc[nH]2)c1	0	9	42*	-6	1	-13	-5
O=C(Nc1cccc(Cl)c1)c1ccc(NCCCN2CCOCC2)c([N+](=O)[O-])c1	-6	13	41*	-6	0	8	13
SMILES	SENP6 inh	PPC-1+TRAIL kill	SENP8 block-1	SENP8 block-2	SENP7 inh	C8 TRAIL sens	SENP8 conf
CC(=O)Nc1ccc(S(=O)(=O)Nc2ccc(N3CCOCC3)cc2)cc1	0	-4	8	-11	-9	1	/
O=C(CCCCCNC(=O)N1CCn2c1nc1ccccc12)N[C@H](C(=O)O)c1ccccc1	2	/	52*	2	3	-1	20
Cc1cccc(C(=O)NC2CCCCCCC2)c1	11	/	12	-13	5	5	/
CC(C)C1Cc2c(sc3ncnc(NN)c23)CO1 (stereo not drawn)	3	/	42*	-8	-11	0	11
CS(=O)(=O)c1ccc(NC(=O)CCCc2nc3ccccc3c(=O)[nH]2)cc1	3	/	54*	-6	-9	11	19
O=C1C=CC(c2ccccc2)(c2ccccc2)CC1	/	/	10	/	/	0	/
CCC(=O)NC(Nc1sc2c(c1C(=O)OC)CCCC2)(C(F)(F)F)C(F)(F)F	-8	-8	43*	0	-1	-15	12
Cc1ccc(-n2nnc(-c3cccnc3)n2)cc1	30	/	5	22	17	23	/
Cc1ccc(C(=O)Nc2c(-c3ccc(Cl)cc3)[nH][nH]c2=O)cc1	/	/	47*	/	/	-12	30
O=c1[nH]c2cc3ccccc3cc2nc1-c1nnnn1C1CCCC1	/	/	24	/	/	1	/
O=c1ccc(NS(=O)(=O)c2ccccc2Cl)cn1Cc1ccc(Cl)c(Cl)c1	21	17	39*	10	10	13	-7
CCC(=O)C(C#N)(c1ccc(OC)c(OC)c1)C(C)C (stereo not drawn)	-4	/	10	-2	8	15	/
CCc1nnc(N/N=C/c2ccc(N3CCC(C)CC3)c([N+](=O)[O-])c2)n1N	-17	22	62*	0	19	-6	43*
COc1ccc(CC(=O)NNS(=O)(=O)c2ccccc2)cc1OC	-11	10	9	-1	-1	0	/
N#Cc1c(N)n(CCOC(=O)c2cccc(Br)c2)c2nc3ccccc3nc12	1	19	-486	6	14	3	/
Cc1ccc(C(=O)N/N=C\c2sccc2C)cn1	-3	10	12	-2	5	14	/
O=C1C(=Cc2cccc(Cl)c2)CCc2ccccc21	/	/	5	/	/	9	/
CCOc1cnn(-c2cc(Oc3ccc(C)cc3)ncn2)c(=O)c1Cl	-21	-16	18	1	6	-2	/
CS(=O)(=O)c1ccc2nc(NC(=O)c3ccccc3Br)sc2c1	38	/	-48	20	12	4	/
Cc1[nH]n(-c2ccccc2)c(=O)c1N=Nc1ccccc1C(=O)O	2	/	27	1	3	4	/
Cc1ccccc1OCCNc1cc(N2CC(C)NC(C)C2)ccc1[N+](=O)[O-] (stereo not drawn)	-22	1	25	-7	-4	17	/
Nc1nc(NCCOCCO)nc(NC2CCCCC2)c1[N+](=O)[O-]	0	/	47*	-1	0	-5	-1
